ELG1 genotox – inducers of genotoxicity in HEK293T ELG1-luciferase cells | HEK293T ELG1-luciferase reporter, luminescence, 16 h | Potency, µM (doses to about 46 µM), inactives show top-dose activity change, positive = activation, actives largely listed as activators | 1.3% of 330,000 active | AID 504466; note: % of control where 0% means no effect; nearly all actives have a fitted effect of over 60% in size
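After overnight (16 hr) compound treatment at 37 °C, ELG1-luciferase HEK293T cells were lysed with ONE-Glo; luminescence quantified 30 min later at room temperature.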
Rab9 prom act – Rab9 promoter activation; Huh7 Rab9 promoter-luciferase reporter, luminescence, 24 h; Potency, µM (doses to about 9.22 µM), without a hit: at the highest dose activation, negative = inhibition, most hits filed as activators; 2.8% of 320,000 active; note: % of control where 0% means no effect; nearly all actives have a fitted effect of over 60% in size
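Cell-based reporter: Huh7 stable for Rab9 promoter-driven luciferase, plated in reduced-serum medium with 10% FBS at 1500 cells/well, compound-treated 24 h at 37 °C, luminescence read after 10 min reagent.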
FLuc counter – counter-screen for miR-21 project: firefly luciferase inhibitors or activators. P08659. purified FLuc, Km substrates, luminescence inhibition. Potency, µM (top dose mostly 57.5 µM), for the others: top-dose activity change, negative = inhibition, actives largely listed as inhibitors. 6.9% of 360,000 active. AID 588342;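 note: plate controls were vehicle for no effect and reference inhibitor for full effect; nearly all actives have a fitted effect of over 55% in size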
Target sequence (P08659 whole entry, looked up): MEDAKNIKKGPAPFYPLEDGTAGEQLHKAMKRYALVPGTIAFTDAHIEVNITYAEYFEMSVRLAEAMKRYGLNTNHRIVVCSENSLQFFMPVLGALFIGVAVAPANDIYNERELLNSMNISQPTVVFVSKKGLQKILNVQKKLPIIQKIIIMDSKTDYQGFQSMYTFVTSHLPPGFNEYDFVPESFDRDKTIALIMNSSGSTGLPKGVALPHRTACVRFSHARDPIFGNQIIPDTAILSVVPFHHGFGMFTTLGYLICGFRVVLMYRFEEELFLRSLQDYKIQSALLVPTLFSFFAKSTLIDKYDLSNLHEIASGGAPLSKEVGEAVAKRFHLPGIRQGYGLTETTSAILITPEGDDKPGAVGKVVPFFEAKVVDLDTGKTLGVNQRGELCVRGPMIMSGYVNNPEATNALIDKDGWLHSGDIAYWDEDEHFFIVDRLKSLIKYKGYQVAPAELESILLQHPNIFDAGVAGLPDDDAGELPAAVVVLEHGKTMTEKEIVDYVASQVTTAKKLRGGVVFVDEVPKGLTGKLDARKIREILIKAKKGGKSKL
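Purified P. pyralis luciferase (10nM final) with 10uM D-luciferin and 10uM ATP (Km levels) in 50mM Tris acetate pH 7.5, 10mM Mg acetate, 0.01% Tween-20, 0.05% BSA; qHTS 6-point titration, ~60 µM downward; luminescence read.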
SMN2 splice enh – increases expression of the SMN2 splice variant; Potency, µM (top dose mostly 46.1 µM), for inactives: at the top dose activity change, positive = activation, hits mostly activators; AID 1458; HEK293 SMN2-luciferase splicing reporter, luminescence, 30-36 h; 2.8% of 210,000 active; note: % of control where 0% means no effect; nearly all actives have a fitted effect of over 55% in size
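qHTS luciferase splicing reporter: luminescence rises when SMN2 exon 7 is included in transfected HEK293 cells. Compound exposure lasted 30-36 h at 37C, with 4.5 mM final sodium butyrate as control, followed by a ONE-Glo read.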
KinaseGlo FLuc – Kinase-Glo luciferase inhibition (counter-screen) | Kinase-Glo luciferase, ATP luminescence, 8 min | 0.28% of 200,000 active | Potency, µM (doses to about 38.3 µM), for the others: at the top dose activity change, negative = inhibition, actives largely listed as inhibitors | Q27757; note: % is set by controls: 0 for no effect and ±100 for the full control effect; nearly all actives have a fitted effect of over 60% in size
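Recombinant Kinase-Glo luciferase, 10 uM ATP (linear range), luciferin; imidazole pH 7.2 / KCl / MgCl2 / Tween / BSA buffer; 8 min RT; luminescence.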
NPC1 prom act – NPC1 promoter activation. Potency, µM (top dose mostly 9.22 µM), for the others: at the highest dose activation, actives largely listed as activators. AID 485313. 2.4% of 320,000 active. Huh7 NPC1 promoter luciferase reporter, 24 h; note: % of control where 0% means no effect; nearly all actives have a fitted effect of over 60% in size
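Luminescence from an NPC1 promoter-driven luciferase reporter in stably transfected Huh7 cells was measured after 24 h compound treatment at 37 °C, followed by 10 min ambient incubation with luciferase detection reagent.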
An asterisk follows results filed as active; ? = inconclusive; · = not tested or not shown; [ ] = remark or other dose. Compounds with a hit are over-represented: about 7.5% of the library has one in this group of screens. Calls come from the whole dose curve; as a rule, active = well fitted curve in the direction sought with a large enough effect; inconclusive = small, poorly fitted or top-dose-only effect, or another doubt; inactive = no such curve, though single readings can be large; an effect the other way counts as inactive or inconclusive. Potency is the fitted concentration of half-maximal effect.

SMILES	ELG1 genotox	Rab9 prom act	FLuc counter	SMN2 splice enh	KinaseGlo FLuc	NPC1 prom act
O=c1c2ccccc2nc(-c2ccco2)n1-c1nc2ccccc2s1	6.0%	4.7%	15.1µM*	-14.2%	1.7%	6.9%
COc1cccc(/C=N/NC(=O)C(C)Cn2cnc3ccccc32)c1 (stereo not given)	-7.4%	-4.7%	15.1µM*	·	·	-3.4%
CNS(=O)(=O)c1ccc(NC(=O)Nc2cccc(F)c2)cc1	1.4%	?	19µM*	·	1.6%	12.0%
CN(C)S(=O)(=O)Oc1cccc(C(=O)Nc2ccc(Cl)cc2)c1	5.2%	?	3.38µM*	3.6%	-4.3%	?
CCN(CC)S(=O)(=O)c1ccc(C)c(NC(=O)/C=C/c2cccs2)c1	-4.2%	-0.7%	?	-31.9%	-1.6%	0.2%
CC1CCc2c(sc(NC(=O)c3ccc(N4C(=O)CCC4=O)cc3)c2C(N)=O)C1 (stereo not given)	-0.1%	1.7%	9.53µM*	·	·	-3.6%
COc1cccc(/C=N/NC(=O)CNC(=O)/C=C\c2ccccc2)c1O	17.6%	-12.3%	10.7µM*	·	·	-6.1%
Oc1ccccc1C=NCCN=Cc1ccccc1O	-0.1%	1.5%	-6.7%	·	·	-0.1%
O=c1oc(-c2cccs2)nc2scc(-c3cccs3)c12	0.1%	13.9%	7.57µM*	11.2µM*	4.1%	7.0%
O=C1COc2ccc(C(=O)COC(=O)c3ccc(Cl)cc3[N+](=O)[O-])cc2N1	·	-8.1%	-0.5%	·	·	0.5%
COc1cccc(NC(=O)c2ccc3c(c2)OCCO3)c1	2.06µM*	0.708µM*	0.675µM*	·	·	1.78µM*
O=C(O)C(=O)/C(=C\c1ccccc1)c1ccc2ccccc2n1	9.2µM*	1.7%	-19.4%	·	7.7%	3.0%
CC(C)OC(=O)c1ccc2nc3ccccc3nc2c1	?	0.708µM*	1.69µM*	·	·	2.82µM*
Nc1c(C(=O)Nc2nc3ccccc3s2)sc2nc(-c3cccs3)ccc12	?	?	2.39µM*	?	-7.6%	?
CC(C)C[C@@H](CC(=O)N[C@@H](CCCN)CC(=O)N[C@@H]1CCCC[C@H]1C(=O)N[C@H](CC(=O)N[C@@H](CCC(=O)O)CC(=O)O)CC(C)C)NC(=O)[C@@H]1CNCC[C@H]1N	·	·	·	11.8%	-1.3%	·
Cc1cc(C)cc(NC(=O)C2CCCN(c3ncccn3)C2)c1 (stereo not given)	-10.2%	-0.8%	-1.9%	·	·	-2.2%
CCOC(=O)c1ccccc1NC(=O)CSc1ccc(-c2sc(C)nc2C)nn1	·	·	-12.6%	·	·	·
CCOC(=O)/C(=N/Nc1ccccc1)c1csc(Nc2ccccc2)n1	2.7%	-4.2%	?	7.0%	-3.0%	-1.5%
COc1ccc(-n2nc(C(=O)Nc3nc4ccc(OC)cc4s3)c3ccccc3c2=O)c(OC)c1	8.4%	-0.1%	4.9%	-7.8%	0.6%	-5.6%
Cc1ccccc1C(=O)Nc1ccc(N(C)C)c2ccccc12	-5.6%	13.2%	?	·	·	13.6%
CC(C)Cc1ccc(C(=O)NCCOc2ccccc2)o1	3.26µM*	0.794µM*	0.953µM*	·	·	0.316µM*
Cc1cccc(C(=O)Nc2ccc(C(=O)N/N=C/c3ccc4c(c3)OCO4)cc2)c1	7.7%	-4.7%	-6.7%	·	·	0.4%
COc1cc2[nH]c(-c3ccc(C)cc3)cc(=O)c2cc1OC	11.2%	26.0%	13.5µM*	?	1.2%[39.9 µM]	12.8%
O=C1COc2ccc(C(=O)COC(=O)c3ccco3)cc2N1	0.6%	-1.0%	12µM*	·	·	0.2%
CCSc1nc2sccc2c(=O)n1-c1ccccc1	4.5%	-1.0%	3.9%	·	·	0.9%
O=[N+]([O-])c1ccccc1/C=N/Nc1nccnc1Cl	?	3.55µM*	26.9µM*	22.0%	?	?
CCCCC(=O)Nc1ccc(NC(=S)NC(=O)CC(C)C)cc1OC	0.0%	3.9%	13.6%	?	9.8%	-4.3%
Cc1ncoc1C(=O)Nc1ccc2c(c1)OCCO2	?	2.51µM*	12µM*	15.8µM*	?	3.16µM*

Assay outcomes from PubChem BioAssay.
